Compound activity from PubChem.
Compounds with a hit are over-represented: about 2.8% of the library has one in this group of screens.
PAX8 inh HTS: inhibitors of PAX8-driven TPO luciferase reporter, primary screen, RMG-I cells, single concentration. SteadyGlo, 24 h. inhibition, % at 12.6 µM. 1.2% of 360,000 active;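 active means mean replicate inhibition at least 60% with every replicate also reaching 60%; inconclusive means only one of the two criteria is met; inactive means mean below 60% and not all replicates reaching 60%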;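 further: luciferase light reporting Pax8 driven TPO promoter activity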
EWS-Fli block: EWS/Fli-driven NR0B1 reporter inhibitors, primary screen, A673 cells, NR0B1 luciferase, luminescence, MLPCN library | viability-normalised | inhibition, % at 12.6 µM | 0.67% of 350,000 active;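 active means mean inhibition of at least 50% after viability correction, with every replicate also passing that limit; inconclusive means mean reaches 50% but only one of two replicates passes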;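 further: firefly luciferase signal divided by Alamar Blue viability fluorescence both relative to DMSO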
LGR2 inh: inhibitors of bursicon-induced LGR2 CRE-luciferase signal, primary screen, cell-based, HEK293, CRE-luciferase reporter, bursicon stimulation. bursicon-stimulated, 4 h. inhibition, % at 9.99 µM. AID 720647, 2013. Drosophila bursicon receptor LGR2 (rickets). 0.35% of 380,000 active;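 active means drop in luminescence signal, shown as inhibition above about 50% in the replicate tests, limit read from the data, passing the limit was not always enough; inconclusive means probably only some replicates passing the limit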;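 further: agonist challenge used bursicon conditioned medium at about half maximal strength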
TWEAK Fn14 block: inhibitors of TWEAK-Fn14 signaling, primary screen, luciferase reporter cells, uHTS | TWEAK-stimulated Fn14 reporter cells, luciferase luminescence, 8 h | AID 1159606, 2016 | inhibition, % at 10 µM | 2% of 360,000 active; in the data active means inhibition above about 50%
TROY NFkB inh: inhibitors of TROY-driven NF-kB signaling, primary screen, Q293 LMP1-TROYcd cells, NF-kB luciferase, uHTS; Q293 LMP1-TROYcd NF-kB luciferase reporter, 4 h; inhibition, % at 10 µM; 0.98% of 360,000 active; AID 1347056, 2019;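 active means compounds whose plate-normalised and pattern-corrected inhibition of the luciferase reporter signal at the single screening dose is 50% or more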
Hits are given with their value; - = inactive; ? = inconclusive; . = not tested or not shown.

SMILES | PAX8 inh HTS | EWS-Fli block | LGR2 inh | TWEAK Fn14 block | TROY NFkB inh
COC(=O)C12OCC34C(CC5C(C)=C(O)C(=O)CC5(C)C3C(O)C1O)OC(=O)C(OC(=O)C=C(C)C)C24 (configuration not stated) | 99 | - | 100 | 95 | 85
CCOC(=O)c1sc(NC(=O)c2cc(-c3ccccc3C)nc3ccccc23)c(C#N)c1C | . | . | . | 63.2 | 68.5
Cc1cc(C)c2cccc(N)c2n1 | - | - | - | - | -
O=C(C[C@H]1C=C[C@H](NC(=O)c2ccccc2)[C@@H](CO)O1)NCc1ccncn1 | - | - | - | . | .
COc1ccc(CN(C)C[C@H]2OCCCC[C@@H](C)Oc3ccc(NC(=O)Nc4cccc5ccccc45)cc3C(=O)N([C@H](C)CO)C[C@H]2C)cc1 | - | 72 | - | . | .
O=C1NC[C@@H](CCCCN2C[C@H](Cc3ccccc3)N(CCC3CCCCC3)C(=O)C2=O)N(Cc2ccccc2)C1=O | - | - | - | - | -
C[C@H](CO)N1C[C@H](C)[C@H](CN(C)Cc2cncnc2)Oc2ncc(/C=C/c3ccccc3)cc2C1=O | . | - | - | . | .
C[C@@H]1CN([C@H](C)CO)C(=O)c2cc(NS(=O)(=O)c3cccs3)ccc2O[C@@H](C)CCCCO[C@@H]1CN(C)Cc1ccc(Cl)c(Cl)c1 | 80 | - | - | . | .
Cc1ccccc1/C(=N\S(=O)(=O)c1ccc(Br)cc1)Nc1ccccc1 | - | - | - | - | -
N#Cc1c(NC(=O)c2nc3ncccn3n2)sc2c1CCCCC2 | . | . | - | 70 | -
CC(=O)Nc1ccc(Oc2sc(C(=O)c3ccccc3)c(N)c2C#N)cc1 | . | . | . | 52.7 | -
Cc1cc(NC(=O)c2ccc([N+](=O)[O-])o2)ccc1NC(=O)c1ccco1 | 99 | - | - | - | -
Cc1cc(C)cc(OCC(=O)OCC(=O)Nc2cc(S(=O)(=O)N3CCOCC3)ccc2Cl)c1 | - | - | - | - | -
NC(=O)c1cccc(-c2noc(-c3ccccc3F)n2)c1 | - | 87 | - | - | -
O=C(Nc1ccc2ncccc2c1)c1ccccc1 | - | - | - | - | -
C[C@@H]1CN([C@@H](C)CO)C(=O)c2cc(NC(=O)NC3CCCCC3)ccc2O[C@@H]1CN(C)Cc1ccc(C(=O)O)cc1 | - | . | - | . | .
O=C(C[C@@H]1CC[C@H]2[C@@H](COC[C@H](O)CN2Cc2cccc(F)c2)O1)NCc1cccc(F)c1 | - | - | - | . | .
COc1ccc(/C=C/c2noc(-c3ccccc3O)n2)cc1 | - | . | - | 56 | -
COCC(=O)Nc1ccc2c(c1)C(=O)N(C)[C@H]1CC[C@H](CC(=O)Nc3ccccc3)O[C@@H]1CO2 | - | - | - | . | .
O=C(NCc1cccnc1)/C(=C/c1ccc(-c2cccc(Cl)c2)o1)S(=O)(=O)c1ccccc1 | . | . | - | 58 | -
CC1OC(CC(=O)O)CC2=C1C(=O)c1c(O)cccc1C2=O (configuration not stated) | 130 | - | 99 | 106 | 64
COc1cc(NC(=O)c2cccc3c(-c4cccnc4)coc23)cc(OC)c1OC | - | - | 85.6 | 79.8 | 68.4
C[C@@H]1CN([C@H](C)CO)S(=O)(=O)c2ccc(C#Cc3ccc(F)cc3)cc2O[C@@H]1CN(C)C(=O)CN(C)C | . | - | - | . | .
O=C(N[C@@H]1CC[C@H](CCn2cc(C3CCCCC3)nn2)O[C@H]1CO)c1cccnc1 | - | - | - | . | .
Cc1ccc(/C=N/N2CCN(C3c4ccccc4-c4ccccc43)CC2)s1 | - | - | . | 62 | 54
SMILES | PAX8 inh HTS | EWS-Fli block | LGR2 inh | TWEAK Fn14 block | TROY NFkB inh
COc1cccc(NC(=O)N2CCc3nc(NCc4cccc(Oc5ccccc5)c4)ncc3C2)c1 | - | - | . | 54 | -
O=C(CCS(=O)(=O)c1ccc(Cl)cc1)Nc1nc(-c2ccncc2)cs1 | 96.2 | . | - | - | -
O=C(CSc1nn(-c2ccccc2)c(=S)s1)Nn1cnnc1 | - | . | . | - | -
Cc1ccc2nc(Cl)c(/C=N/Nc3ccc(C(=O)O)cc3)cc2c1 | - | - | - | 51 | -
N#Cc1c(-c2ccc(Br)cc2)cc(-c2cccnc2)nc1N | - | - | - | - | -
C=CC[C@@]12N=C(c3ccc(OCCCO)cc3)O[C@@H]1c1ccccc1CN(CCS(=O)(=O)c1ccccc1)C2=O | 77 | - | . | . | .
C[C@@H](O)C#Cc1cnc2c(c1)C(=O)N([C@@H](C)CO)C[C@H](C)[C@@H](CN(C)C(=O)c1ccccc1)O2 | . | - | - | . | .
COc1cc(OC)c2c(-c3cccc(-c4ccc(OC(F)(F)F)cc4)c3)cc(=O)oc2c1 | - | - | - | - | -
COc1ccc(C(=O)SC2=NCCS2)cc1OC | . | . | . | - | -
O=C(C[C@H]1C[C@@H]2c3cc(NC(=O)NC4CCCCC4)ccc3O[C@@H]2[C@@H](CO)O1)NCc1ccccn1 | - | - | - | . | .
O=C(O)CCCc1c(-[n+]2ccccc2)[nH]c2ccccc12 | - | - | - | - | -
CCOc1ccccc1CNC(=O)C1CCN(C(=O)c2sccc2-n2cccc2)CC1 | . | . | - | 64.0 | -
C[C@@H]1CN([C@H](C)CO)C(=O)c2cc(NC(=O)Cc3ccccc3)ccc2O[C@@H]1CN(C)Cc1ccc(-c2ccccc2)cc1 | . | - | - | . | .
COc1ccc(-n2cc(-c3ccc(C)cc3)[n+]3c2SCC3)cc1 | 79 | . | - | - | -
O=C(COC(=O)c1ccccc1NS(=O)(=O)c1cccs1)NC1CCCCC1 | - | . | - | - | -
C[C@H](CO)N1C[C@H](C)[C@@H](CN(C)CC2CC2)Oc2ccc(NS(C)(=O)=O)cc2CC1=O | - | - | - | . | .
c1ccc(-c2noc(-c3ccncc3)n2)nc1 | . | . | . | - | -
Cc1ccc(N2CC3=C(C2=O)C(c2ccccc2)NC(=O)N3C)cc1 (configuration not stated) | . | . | . | - | -
COc1cc(NC(=O)Cn2nc(C(F)(F)F)c3c2CCCC3)cc(OC)c1OC | . | . | . | 66 | .
CC(=O)c1c[nH]c(C(=O)Nc2ccc(N3CCCCCC3)cc2)c1 | - | - | - | 69 | -
C#CCOCCOCCOCCNc1nc(N2CCN(C(=O)CCCCCCCCCCNC(=O)Cn3cc(C[C@@H](C)O)nn3)CC2)nc(N2CCN(C(=O)CCCCCCCCCCNC(=O)[C@@H](CCSC)n3cc(CCO)nn3)CC2)n1 | . | . | . | 60 | -
C[C@@H]1CN([C@@H](C)CO)C(=O)Cc2cc(NC(=O)NC3CCCCC3)ccc2O[C@H]1CN(C)CC1CCCCC1 | 67.2 | - | - | . | .
CCCCCc1cc(=O)oc2c(C(CCN3CCCCC3)c3ccc(OC)cc3)c(OC)cc(OC)c12 (configuration not stated) | 66 | - | . | - | -
COc1ccc(C(=O)/C=C/C(=O)N(CC(=O)NC2CCCCC2)Cc2ccc(F)cc2)c(O)c1 | - | - | . | 85 | 89
COc1ccc(NC(=O)Nc2ccc3c(c2)[C@@H]2C[C@@H](CC(=O)N(C)C)O[C@@H](CO)[C@@H]2O3)cc1 | . | - | - | . | .
